Reference: PubChem BioAssay (NCATS)
“And” between values parts separate entries of the source, which are not always exact repeats. Equal entries are not always repeated. Records with an inconclusive call do not appear. The source made the active and inactive calls. Unless noted, calls follow the shape of the full dose curve.

Legend:
[1] = Cell Viability - Jurkat (AID 426;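 active = dose-dependent loss of cell ATP signal giving a full or clear fitted curve, ranked by lower potency value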; also: potency is read from the fitted curve at half-maximal effect); conditions: qHTS
How it was run: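 qHTS, 1536-well; Jurkat E6-1, 5000 cells/well, complete medium; cpd 40 hr, 37 °C; CellTiter-Glo 20 min RT; luminescence. AC50 by Hill fit.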

[2] = Cell Viability - HepG2 (AID 433); conditions: qHTS;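 also: potency is read from the fitted curve at half-maximal effect; potency for ATP loss meaning cytotoxicity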
How it was run: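 ATP luminescence (CellTiter-Glo) after 40 h compound exposure, 37 °C, HepG2, 1500 cells/well, complete medium. Normalized: DMSO = basal, 100 uM tamoxifen = 100% inhibition. AC50 via standard Hill equation.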

[3] = Cell Viability - MRC5 (AID 434); conditions: MRC5 lung fibroblast viability, qHTS;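 also: potency is read from the fitted curve at half-maximal effect; potency reflects cytotoxicity seen as loss of intracellular ATP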
How it was run: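 qHTS cytotoxicity in human lung fibroblast MRC5 cells; 40 hr treatment, 37 °C; cellular ATP by luciferase luminescence; DMSO = 0%, 100 uM tamoxifen = 100% inhibition; Hill-fit AC50.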

[4] = Cell Viability - LYMP2-022 (AID 987; active = well fitted curve in the direction sought with a large enough effect; an effect the other way counts as inactive or inconclusive;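 also: 0% = DMSO alone and full effect = tetraoctylammonium bromide at 92 µM; nearly all actives have a fitted effect of over 55% in size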); conditions: LYMP2-022 lymphoblastoid cell viability; series mostly up to 92.2 µM
How it was run: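 qHTS: human lymphoblastoid cells 2500/well; 5 hr 37 C; cpd added; 24 hr 37 C; CellTiter-Glo, 30 min RT; luminescence. AC50 via Hill fit; tetraoctylammonium bromide positive ctrl.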

[5] = Cell Viability - LYMP2-024 (AID 988; active = well fitted curve in the direction sought with a large enough effect; an effect the other way counts as inactive or inconclusive; also: nearly all actives have a fitted effect of over 60% in size; also: potency is read from the fitted curve at half-maximal effect;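 as to activity change, negative = cytotoxicity: plate controls were DMSO only for no effect and 92 µM tetraoctylammonium bromide for full effect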); conditions: LYMP2-024 lymphoblastoid cell viability; series mostly up to 92.2 µM
How it was run: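 Steps: seed 2500 cells/well, 5 hr 37 C; add compound, 24 hr 37 C; add CellTiter-Glo, 30 min room temperature; read luminescence. AC50 derived by Hill modelling of concentration-dependent ATP loss.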

[6] = target: Bile acid receptor (Homo sapiens) (UniProt Q96RI1); experiment: qHTS assay for small molecule agonists of farnesoid X receptor signaling (AID 588527); conditions: HEK293T FXR-UAS-bla, beta-lactamase ratio, 16 h; stronger effect = higher value;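 also: 0% = vehicle basal and 100% = reference agonist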
How it was run: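 Quantitative HTS used FXR-UAS-bla HEK293T cells with 16 h compound incubation at 37 C. EC50 values came from concentration-response curves normalized to chenodeoxycholic acid.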

[7] = qHTS assay for small molecule antagonists of peroxisome proliferator-activated receptor delta signaling (AID 588535; active = well fitted inhibition curve with a large enough effect in the signal ratio, with a control signal flat, not every such curve was filed as active; the % refers to the signal ratio;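 as to max response: cells co-treated with a PPAR-delta agonist as stimulator during compound exposure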); conditions: HEK293T PPARd-UAS-bla, beta-lactamase FRET ratio, 18 h; 460 nm channel
How it was run: (§1)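 HEK293T PPAR-delta-UAS-bla cells, 4000/well, 2% charcoal/dextran FBS; 5 h 37 C; cpd titration; 18 h 37 C; CCF4 2 h RT; FI 460/530 nm; Hill fit → IC50, efficacy.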

[8] = target: Peroxisome proliferator-activated receptor delta (Homo sapiens) (UniProt Q03181); experiment: as above; conditions: HEK293T PPARd-UAS-bla, beta-lactamase FRET ratio, 18 h; series mostly up to 76.7 µM
How it was run: as §1

[9] = target: Peroxisome proliferator-activated receptor gamma (Homo sapiens) (UniProt P37231); experiment: qHTS assay for small molecule agonists of peroxisome proliferator-activated receptor gamma signaling (AID 588536; active = well fitted curve in the direction sought with a large enough effect in the signal ratio, with a control signal flat, not every such curve was filed as active; the % refers to the signal ratio;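 also: 0% = DMSO basal wells and 100% = rosiglitazone at 2 µM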); conditions: HEK293 PPARg-UAS-bla, beta-lactamase ratio, 16 h, percent of rosiglitazone response, DMSO as zero; series mostly up to 76.7 µM
How it was run: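 HEK293 UAS-bla reporter line, 1% charcoal/dextran FBS; titration, 16 h, 37 C; CCF4 loading 2 h RT; fluorescence 460/530 nm. Normalized to rosiglitazone 2 uM = 100%, DMSO = 0%.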

[10] = qHTS assay for environmental chemicals that activate the Aryl hydrocarbon Receptor (AhR) signaling pathway (AID 651777; active = well fitted curve in the direction sought with a large enough effect; an effect the other way counts as inactive or inconclusive; also: % of control where 0% means no effect; nearly all actives have a fitted effect of over 15% in size); conditions: 1A2-DRE human hepatoma cells, luciferase, 24 h; activation: stronger effect = higher value
How it was run: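 Human hepatoma 1A2-DRE cells stably carrying a DRE/CYP1A2 promoter–luciferase reporter, 1,200 cells/well, exposed to compound 24 hr at 37 C. Luciferase read by One-Glo luminescence after 30 min at room temperature; increased signal marks AhR activation.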

[11] = qHTS assay for small molecule agonists of the antioxidant response element (ARE) signaling pathway measured by Nrf2-dependant transcriptional activity (AID 720636; active = well fitted curve in the direction sought with a large enough effect in the repeat runs; an effect the other way counts as inactive or inconclusive; also: % of control where 0% means no effect); conditions: ARE-luc HepG2, Nrf2 luciferase reporter, 16 h; series mostly up to 92.4 µM
How it was run: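 ARE-luc HepG2 cells carrying an Nrf2-responsive luciferase reporter, in medium with 1% dialyzed FBS, exposed to compound for 16 hr at 37 C, 5% CO2. Luminescence read 30 min after ONE-Glo addition.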

[12] = target: Estrogen receptor (Homo sapiens) (UniProt P03372); experiment: qHTS assay for small molecule antagonists of estrogen receptor alpha signaling (AID 588513; active = well fitted curve in the direction sought with a large enough effect in the signal ratio, with a control signal flat, not every such curve was filed as active; the % refers to the signal ratio; also: % is scaled to controls: 0 for no effect and ±100 for the full control effect); conditions: ER-alpha-UAS-bla HEK293, beta-lactamase ratio, antagonist mode; series mostly up to 76.9 µM
How it was run: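 Beta-lactamase reporter, antagonist mode, HEK 293 GripTite cells; 0.5nM E2 stimulus, 18 h, 37 C; CCF4 dye 2 h RT; fluorescence. IC50 and efficacy from Hill fits, normalized to E2 and DMSO.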

[13] = target: Thyroid hormone receptor beta (Homo sapiens) (UniProt P10828); experiment: qHTS assay for small molecule agonists of thyroid hormone receptor beta signaling (AID 588545); conditions: TR-UAS-bla GripTite HEK 293, beta-lactamase ratio, agonist mode, 18 h; series mostly up to 76.7 µM
How it was run: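 Cells (2500/well) were seeded, incubated 4 hrs at 37 C, dosed with a compound series, incubated 18 hrs, loaded with CCF4 dye for 2 hrs at RT, then read for fluorescence. Data were scaled between DMSO (0%) and 10 nM T3 (100%).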

[14] = qHTS assay for small molecule activators of the p53 signaling pathway (AID 651743; active = well fitted activation curve with a large enough effect in the signal ratio, not every such curve was filed as active; the % refers to the signal ratio; also: % of control where 0% means no effect); conditions: HCT-116 p53RE-bla, beta-lactamase FRET ratio, 16 h; activation: stronger effect = higher value
How it was run: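 Read-out is fluorescence intensity from the LiveBLAzer B/G FRET substrate, added for 2 hours at room temperature after HCT-116 p53RE-bla cells had been incubated with compounds for 16 hours at 37 C.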

[15] = Cell Viability - NIH 3T3 (AID 541; active = well fitted curve in the direction sought with a large enough effect; an effect the other way counts as inactive or inconclusive; also: nearly all actives have a fitted effect of over 25% in size; also: potency is read from the fitted curve at half-maximal effect;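 as to activity change, negative = cytotoxicity: plate controls were DMSO alone for no effect and tamoxifen positive control for full effect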); conditions: NIH 3T3 cell viability, qHTS; activity change, negative = cytotoxicity: at 92.2 µM (top of the series)
How it was run: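 Luminescent ATP signal (CellTiter-Glo) served as the viability read-out after NIH 3T3 cells were exposed to compounds over a concentration range for 40 hr at 37 °C. Hill-equation modelling of concentration-response data gave AC50.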

[16] = Cell Viability - H-4-II-E (AID 543; active = well fitted curve in the direction sought with a large enough effect; an effect the other way counts as inactive or inconclusive; also: % is scaled to controls: 0 for no effect and ±100 for the full control effect; nearly all actives have a fitted effect of over 35% in size); conditions: H-4-II-E rat hepatoma viability; series mostly up to 92.2 µM
How it was run: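 Luminescent ATP signal (CellTiter-Glo) served as the viability read-out, with cytotoxicity seen as a concentration-dependent ATP drop. Cells were treated for 40 hours in complete medium. AC50 values derive from Hill-equation modelling.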

[17] = target: Vitamin D3 receptor (Homo sapiens) (UniProt P11473); experiment: qHTS assay for small molecule agonists of vitamin D receptor signaling (AID 588543); conditions: HEK293T VDR-UAS-bla, beta-lactamase ratio, 16 h; series mostly up to 76.8 µM;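 also: 0% = DMSO basal and 100% = reference agonist control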
How it was run: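 β-lactamase reporter, VDR-UAS-bla HEK293T, agonist mode. Cells plated 5 h at 37 °C, compound titration 16 h at 37 °C, CCF4 dye 2 h RT, ratio 460/530 nm. Hill fit → EC50, efficacy vs 50 nM 1α,25-(OH)2D3.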

[18] = target: Glucocorticoid receptor (Homo sapiens) (UniProt P04150); experiment: qHTS assay for small molecule agonists of glucocorticoid receptor signaling (AID 588532; active = well fitted curve in the direction sought with a large enough effect in the signal ratio, with a control signal flat; the % refers to the signal ratio;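 also: 100% = dexamethasone at 0.1 µM and 0% = DMSO only wells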); conditions: HeLa MMTV-bla, beta-lactamase ratio, agonist, 18 h; stronger effect = higher value; percent of dexamethasone control, DMSO zero
How it was run: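 Using MMTV-bla HeLa cells in medium with 1% stripped FBS and 25 mM HEPES, compounds were titrated and incubated overnight-length (18 h). Beta-lactamase cleavage of CCF4 was quantified by dual-emission fluorescence.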

[19] = target: Glucocorticoid receptor (Homo sapiens) (UniProt P04150); experiment: qHTS assay for small molecule antagonists of glucocorticoid receptor signaling (AID 588533; active = well fitted inhibition curve with a large enough effect in the signal ratio, with a control signal flat, not every such curve was filed as active; the % refers to the signal ratio;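 also: cells stimulated with 2 nM dexamethasone as agonist; % is scaled to controls: 0 for no effect and ±100 for the full control effect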); conditions: HeLa MMTV-bla, GRE beta-lactamase ratio, antagonist mode, 18 h; series mostly up to 76.8 µM
How it was run: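 Antagonist-mode qHTS: compound titrations added to GRE-bla HeLa cells, then dexamethasone 2 nM final; 18 h, 37 C. CCF4 FRET fluorescence normalized to dexamethasone and DMSO; IC50 from Hill fit.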

[20] = target: Estrogen receptor (Homo sapiens) (UniProt P03372); experiment: qHTS assay for small molecule agonists of estrogen receptor alpha signaling (AID 588514); conditions: ER-alpha-UAS-bla HEK293, beta-lactamase ratio, 18 h; series mostly up to 76.8 µM;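 also: 0% = vehicle only and 100% = reference agonist; nearly all actives have a fitted effect of over 70% in size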
How it was run: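 Cells were plated at 5000/well, incubated 4 hrs at 37 C, dosed with compound titration series, incubated 18 hrs at 37 C, loaded with CCF4 dye for 2 hrs at RT, then fluorescence was read.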

Sequence of Glucocorticoid receptor (Homo sapiens) (P04150 whole entry, looked up): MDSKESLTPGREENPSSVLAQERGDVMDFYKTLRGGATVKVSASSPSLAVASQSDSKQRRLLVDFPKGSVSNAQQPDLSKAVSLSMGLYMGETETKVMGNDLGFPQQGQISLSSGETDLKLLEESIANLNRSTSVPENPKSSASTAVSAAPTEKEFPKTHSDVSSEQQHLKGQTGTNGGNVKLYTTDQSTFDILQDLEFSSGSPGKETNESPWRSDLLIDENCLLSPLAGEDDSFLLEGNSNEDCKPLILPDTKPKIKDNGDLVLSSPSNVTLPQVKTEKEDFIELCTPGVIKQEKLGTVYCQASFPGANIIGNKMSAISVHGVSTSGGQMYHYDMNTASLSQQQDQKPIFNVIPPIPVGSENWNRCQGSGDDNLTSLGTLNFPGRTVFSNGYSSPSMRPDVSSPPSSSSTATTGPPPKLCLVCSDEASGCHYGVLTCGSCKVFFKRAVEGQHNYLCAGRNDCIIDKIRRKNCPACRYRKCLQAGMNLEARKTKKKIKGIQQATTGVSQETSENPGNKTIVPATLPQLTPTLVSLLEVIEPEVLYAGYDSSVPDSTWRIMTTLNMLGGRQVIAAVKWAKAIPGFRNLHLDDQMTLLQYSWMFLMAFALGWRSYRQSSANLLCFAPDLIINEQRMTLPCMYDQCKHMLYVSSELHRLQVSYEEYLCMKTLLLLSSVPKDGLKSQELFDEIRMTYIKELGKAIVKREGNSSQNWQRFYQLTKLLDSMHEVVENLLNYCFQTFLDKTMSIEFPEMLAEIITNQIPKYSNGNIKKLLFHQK
Sequence of Peroxisome proliferator-activated receptor delta (Homo sapiens) (Q03181 whole entry, looked up): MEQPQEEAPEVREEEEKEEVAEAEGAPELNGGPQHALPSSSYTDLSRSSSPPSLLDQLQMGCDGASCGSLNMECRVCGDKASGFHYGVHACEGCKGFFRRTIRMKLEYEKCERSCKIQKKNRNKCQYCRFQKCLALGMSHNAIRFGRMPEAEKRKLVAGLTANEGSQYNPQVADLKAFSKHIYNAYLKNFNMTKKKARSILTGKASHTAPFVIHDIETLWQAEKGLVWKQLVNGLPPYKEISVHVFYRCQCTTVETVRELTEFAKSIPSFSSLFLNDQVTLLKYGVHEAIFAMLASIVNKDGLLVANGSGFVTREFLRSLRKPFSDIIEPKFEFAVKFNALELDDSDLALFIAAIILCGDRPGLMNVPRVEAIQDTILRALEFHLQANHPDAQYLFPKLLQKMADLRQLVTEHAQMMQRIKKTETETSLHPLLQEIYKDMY
Sequence of Peroxisome proliferator-activated receptor gamma (Homo sapiens) (P37231 whole entry, looked up): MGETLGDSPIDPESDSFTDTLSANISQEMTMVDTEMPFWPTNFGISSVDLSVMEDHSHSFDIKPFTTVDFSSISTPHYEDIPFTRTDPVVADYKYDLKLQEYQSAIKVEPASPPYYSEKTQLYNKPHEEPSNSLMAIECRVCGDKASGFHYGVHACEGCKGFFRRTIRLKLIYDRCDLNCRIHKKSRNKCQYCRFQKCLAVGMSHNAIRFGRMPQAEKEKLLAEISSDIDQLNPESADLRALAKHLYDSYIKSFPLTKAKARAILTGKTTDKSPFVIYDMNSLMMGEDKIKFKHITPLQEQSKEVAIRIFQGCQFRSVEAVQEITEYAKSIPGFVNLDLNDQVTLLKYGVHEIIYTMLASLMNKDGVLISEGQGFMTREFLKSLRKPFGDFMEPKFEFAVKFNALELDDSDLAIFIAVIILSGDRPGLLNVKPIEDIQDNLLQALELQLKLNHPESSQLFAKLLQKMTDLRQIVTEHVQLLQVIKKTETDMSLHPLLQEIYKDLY
Sequence of Estrogen receptor (Homo sapiens) (P03372 whole entry, looked up): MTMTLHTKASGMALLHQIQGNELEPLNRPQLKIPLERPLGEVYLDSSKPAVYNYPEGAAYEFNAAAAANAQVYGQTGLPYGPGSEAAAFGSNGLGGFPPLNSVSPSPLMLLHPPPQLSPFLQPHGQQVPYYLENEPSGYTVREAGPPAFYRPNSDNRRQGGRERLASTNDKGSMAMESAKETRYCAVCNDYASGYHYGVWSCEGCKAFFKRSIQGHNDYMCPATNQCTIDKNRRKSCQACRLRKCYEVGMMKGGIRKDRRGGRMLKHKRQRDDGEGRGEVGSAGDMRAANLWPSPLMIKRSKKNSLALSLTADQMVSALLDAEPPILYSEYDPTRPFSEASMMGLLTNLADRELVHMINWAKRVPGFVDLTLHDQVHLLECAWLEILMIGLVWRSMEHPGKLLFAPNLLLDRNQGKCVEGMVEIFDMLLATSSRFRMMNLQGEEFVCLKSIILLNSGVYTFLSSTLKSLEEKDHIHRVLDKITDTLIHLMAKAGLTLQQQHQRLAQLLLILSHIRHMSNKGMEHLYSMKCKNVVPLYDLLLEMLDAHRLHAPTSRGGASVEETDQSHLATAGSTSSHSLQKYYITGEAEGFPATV
Sequence of Thyroid hormone receptor beta (Homo sapiens) (P10828 whole entry, looked up): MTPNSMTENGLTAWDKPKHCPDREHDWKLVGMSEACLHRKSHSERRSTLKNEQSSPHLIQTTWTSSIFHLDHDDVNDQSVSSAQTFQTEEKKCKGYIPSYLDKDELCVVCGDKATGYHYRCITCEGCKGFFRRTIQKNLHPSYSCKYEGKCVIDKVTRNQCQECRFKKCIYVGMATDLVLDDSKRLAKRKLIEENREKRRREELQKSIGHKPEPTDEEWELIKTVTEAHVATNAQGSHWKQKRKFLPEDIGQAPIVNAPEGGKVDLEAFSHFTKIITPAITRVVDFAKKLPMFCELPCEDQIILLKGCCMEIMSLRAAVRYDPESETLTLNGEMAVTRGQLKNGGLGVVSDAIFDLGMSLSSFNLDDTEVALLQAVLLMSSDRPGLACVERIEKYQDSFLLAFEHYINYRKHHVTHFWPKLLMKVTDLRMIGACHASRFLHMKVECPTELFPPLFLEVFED
Sequence of Vitamin D3 receptor (Homo sapiens) (P11473 whole entry, looked up): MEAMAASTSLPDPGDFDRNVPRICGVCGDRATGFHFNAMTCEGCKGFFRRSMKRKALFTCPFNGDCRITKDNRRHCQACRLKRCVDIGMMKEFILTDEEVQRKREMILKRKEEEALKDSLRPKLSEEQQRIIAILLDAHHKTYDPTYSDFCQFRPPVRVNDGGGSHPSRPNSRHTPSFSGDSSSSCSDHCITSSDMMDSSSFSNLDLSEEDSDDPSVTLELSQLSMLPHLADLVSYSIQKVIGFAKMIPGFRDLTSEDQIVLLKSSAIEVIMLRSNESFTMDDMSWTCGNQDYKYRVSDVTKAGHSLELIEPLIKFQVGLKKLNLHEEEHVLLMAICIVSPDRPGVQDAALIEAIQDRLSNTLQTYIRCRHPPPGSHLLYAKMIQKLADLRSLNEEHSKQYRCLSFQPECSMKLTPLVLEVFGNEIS
Sequence of Bile acid receptor (Homo sapiens) (Q96RI1 whole entry, looked up): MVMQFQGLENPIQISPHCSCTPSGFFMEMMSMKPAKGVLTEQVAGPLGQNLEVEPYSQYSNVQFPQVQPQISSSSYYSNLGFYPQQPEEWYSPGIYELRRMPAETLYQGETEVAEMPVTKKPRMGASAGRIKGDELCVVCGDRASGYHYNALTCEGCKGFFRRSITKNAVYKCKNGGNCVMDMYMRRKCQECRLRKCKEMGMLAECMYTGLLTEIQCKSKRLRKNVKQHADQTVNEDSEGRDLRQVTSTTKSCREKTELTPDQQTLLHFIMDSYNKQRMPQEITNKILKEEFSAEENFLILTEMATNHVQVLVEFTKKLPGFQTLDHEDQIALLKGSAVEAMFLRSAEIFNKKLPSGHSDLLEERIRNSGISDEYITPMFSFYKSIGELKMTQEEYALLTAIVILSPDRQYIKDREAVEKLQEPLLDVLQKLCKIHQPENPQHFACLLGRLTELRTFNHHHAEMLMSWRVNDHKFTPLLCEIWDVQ

Oc1c(Cl)c(Cl)cc(Cl)c1Cl
-31%: max response [7]
inactive: Potency [2] > 92 µM | Potency [3] > 92 µM | Potency [4] | Potency [5] | activation [6] 3.3% | outcome [8] | outcome [9] | activation [10] 0.522% | Potency [11]
active: Potency [1] 49.1 µM

Nc1c(Br)cc([N+](=O)[O-])cc1[N+](=O)[O-]
33.6%: max response [7]
inactive: Potency [2] > 92 µM | Potency [3] > 92 µM | Potency [12] | activation [6] 0.276% | outcome [8] | Potency [13] | activation [14] -4.7% | activation [10] 3.36%

COC(C)(C)C
-16.9%: max response [7]
inactive: Potency [2] > 92 µM | Potency [3] > 92 µM | Potency [15] | Potency [16] | Potency [4] | Potency [5] | outcome [8] | outcome [17] | activation [10] -1.78% | Potency [11]

O=[N+]([O-])c1ccccc1CCl
inactive: Potency [2] > 92 µM | Potency [3] > 92 µM | Potency [5] | Potency [12] | activation [6] -1.64% | activation [18] 1.82% | outcome [19] | outcome [8] | outcome [9] | outcome [17] | Potency [13] | activation [10] -0.0678% | Potency [11]
-16.6%: max response [7]
active: Potency [15] 12.6 µM

Cc1cc(C)cc(OP(=O)(Oc2cc(C)cc(C)c2)Oc2cc(C)cc(C)c2)c1
inactive: Potency [2] > 92 µM | Potency [3] > 92 µM | Potency [16] | Potency [4] | Potency [12] | activation [6] 0.362% | outcome [19] | activation [10] 12.8% | Potency [11]

CN1CSC(=S)N(C)C1
inactive: Potency [2] > 92 µM | Potency [3] > 92 µM | Potency [12] | Potency [20] | activation [6] 0.811% and -0.41% | activation [18] 6.16% | outcome [19] | outcome [9] | outcome [17] | Potency [13] | activation [14] 0.178% and -0.711% | activation [10] -0.101% and -0.0706% | Potency [11]
active: Potency [1] 57.6 µM | Potency [15] 1.26 µM | Potency [5] 12.6 µM

ClCc1ccccn1
3.34%: max response [7]
inactive: Potency [1] > 92 µM | Potency [3] > 92 µM | Potency [15] | Potency [4] | Potency [5] | Potency [12] | Potency [20] | outcome [19] | outcome [8] | outcome [9] | Potency [13] | activation [14] -0.689% and -0.994% | activation [10] -0.85% and 1.26%

CC(C)(OOC(C)(C)c1ccccc1)c1ccccc1
42.8% and 13.3%: max response [7]
inactive: Potency [1] > 92 µM | Potency [3] > 92 µM | Potency [15] | Potency [16] | Potency [4] | Potency [5] | activation [6] 3.57% and 3.43% | activation [18] -3.95% and 1.36% | outcome [19] | outcome [8] | outcome [9] | outcome [17] | Potency [13] | activation [14] -3.14% and -2.07% | activation [10] -0.821% and 0.322%
